Laboratory results as given in PubChem BioAssay AID602340 (Broad Institute, 2012).
The campaign covered roughly 330,000 compounds. About 2,600 (0.79%) were called active. Shown is part of a subset that was picked to be rich in actives. A number with no mark means an inactive call.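 How the source made its calls: active means mean ATP rescue above about 67%, or every replicate alone reaching that limit (limit read from the data, passing the limit was not always enough); inconclusive means no clear call, values can overlap the other calls; inactive means mean under the limit and some replicate under it.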

Assay: suppressors of statin myotoxicity in C2C12 myotubes, primary screen, cell-based, single point, plate reader (AID 602340);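 further: myotubes were challenged with 10 µM simvastatin during compound exposure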
Conditions: C2C12 myotubes + simvastatin, ATP luminescence, 48 h; at 7.49 µM; hits give high values; scaled: DMSO 0, geranylgeraniol control 100

Row | SMILES | rescue of ATP level
1 | CC(=O)C1=C(O)C(=O)N(c2ccc(S(N)(=O)=O)cc2)C1c1ccccc1F (configuration not stated) | 106% (active)
2 | Cn1c(=O)n(C)c2cc(C(=O)Nc3ccc(Br)cc3)ccc21 | -4.21%
3 | Cc1noc(C)c1NC(=O)N(C)C[C@H]1Oc2ccc(NC(=O)Cn3cnnn3)cc2CC(=O)N([C@H](C)CO)C[C@@H]1C | 3.98%
4 | COC(=O)c1sc(N2CCN(Cc3ccccc3)CC2)nc1N | 8.62%
5 | C[C@@H]1CCCCO[C@H](CN(C)C(=O)Nc2cccc3ccccc23)[C@H](C)CN([C@H](C)CO)C(=O)c2cc(NS(=O)(=O)c3cccs3)ccc2O1 | 28.4%
6 | NC(=O)Nc1ccc(C(=O)OCC(=O)NC2CCCc3ccccc32)cc1 (configuration not stated) | -1.62%
7 | CN(C)Cc1cn(CC[C@H]2CC[C@H](NS(=O)(=O)c3ccccc3)[C@@H](CO)O2)nn1 | -2.83%
8 | Cc1ccc(S(=O)(=O)Nc2ccc3c(c2)C(=O)N([C@@H](C)CO)C[C@@H](C)[C@H](CN(C)Cc2ccc(C(F)(F)F)cc2)O3)cc1 | 9.63%
9 | COCC(=O)Nc1ccc2c(c1)OC[C@H](C)NC[C@@H](C)[C@H](OC)CN(C)C2=O | 7.72%
10 | Cn1c(=O)[nH]c(=O)c2c1nc(N1CCN(C(c3ccccc3)c3ccccc3)CC1)n2CCO | 41.4%
11 | C[C@H]1CN([C@@H](C)CO)S(=O)(=O)c2ccc(C#Cc3ccccc3F)cc2O[C@@H]1CN(C)C(=O)c1ccc2c(c1)OCO2 | -14.8%
12 | COc1ccc(C#Cc2cnc3c(c2)C(=O)N([C@H](C)CO)C[C@@H](C)[C@H](CN(C)C(=O)Nc2cccc(OC)c2)O3)cc1 | 114% (active)
13 | Cc1ccc(-c2csc(NC(=O)c3cccs3)n2)cc1 | 112% (active)
14 | COc1ccccc1C(=O)NC(=S)Nc1ccccc1N1CCCCC1 | 0.351%
15 | O=C(C[C@H]1CC[C@H]2[C@@H](COC[C@@H](O)CN2CC2CCOCC2)O1)NCc1ccc(Cl)cc1 | 7.95%
16 | Cc1ccc(S(=O)(=O)Nc2ccc3c(c2)CC(=O)N([C@@H](C)CO)C[C@H](C)[C@H](CN(C)Cc2ccccc2)O3)cc1 | 21.7%
17 | CCOC(=O)c1c(NC(=O)CSc2cn(CC)c3ccccc23)sc2c1CCC2 | 15.7%
18 | CCC(=O)Nc1ccc2c(c1)C(=O)N(C)C[C@@H](OC)[C@@H](C)CN(Cc1ccccc1F)[C@H](C)CO2 | 10.8%
19 | CCNC(=O)[C@H]1[C@H](CO)[C@H]2Cn3c(ccc(-c4ccc(OC)cc4)c3=O)[C@H]2N1Cc1ccccc1 | -6.11%
20 | CCC(=O)Nc1ccccc1N1CCN(S(C)(=O)=O)CC1 | 5.38%
21 | COCC(=O)Nc1ccc2c(c1)OC[C@H](C)N(C(=O)Cc1ccccn1)C[C@H](C)[C@@H](OC)CN(C)C2=O | 9.72%
22 | C[C@H](CO)N1C[C@H](C)[C@@H](CN(C)Cc2ccc(-c3ccccc3)cc2)Oc2ccc(NC(=O)CCC(F)(F)F)cc2CC1=O | 74.7% (active)
23 | CC(C)(C)c1cc(C(=O)NCc2cccnc2)ccn1 | -8.85%
24 | COc1cc(NC(=O)COC(=O)c2cc(S(=O)(=O)N3CCOCC3)ccc2F)cc(OC)c1 | 117% (active)
25 | COc1ccccc1NC(=O)N1C[C@H](O)COC[C@H]2O[C@H](CC(=O)NCCc3ccccc3)CC[C@@H]21 | -6.91%
26 | COCC#Cc1ccc2c(c1)O[C@H](CN(C)Cc1ccc3c(c1)OCO3)[C@H](C)CN([C@H](C)CO)S2(=O)=O | 15.6%

Row | SMILES | rescue of ATP level
27 | C[C@@H]1CN([C@H](C)CO)C(=O)c2ccccc2-c2ccccc2CO[C@@H]1CN(C)S(=O)(=O)CC(F)(F)F | -2.03%
28 | Cc1cccc(N(CC(O)CN(C)C)S(=O)(=O)c2ccccc2)c1 (configuration not stated) | -10.1%
29 | CC(C)NC(=O)Nc1ccc2c(c1)CC(=O)N([C@H](C)CO)C[C@H](C)[C@@H](CN(C)C(=O)Nc1ccc(F)cc1)O2 | -12.6%
30 | C/C=C/c1ccc2c(c1)O[C@@H](CN(C)C(=O)C1CCOCC1)[C@H](C)CN([C@H](C)CO)S2(=O)=O | 7.79%
31 | CC=CCn1c(SCCCc2ccccc2)nc2c1c(=O)[nH]c(=O)n2C | 1.54%
32 | Cn1c(N)c(C(=O)COC(=O)COc2ccc(Cl)cc2)c(=O)n(C)c1=O | 9.73%
33 | CNC(=O)C[C@H]1CC[C@@H]2[C@H](COc3ccc(NC(=O)Nc4cccc(F)c4)cc3C(=O)N2C)O1 | -6.73%
34 | C[C@@H]1CN([C@@H](C)CO)C(=O)Cc2cc(NC(=O)CCN3CCOCC3)ccc2O[C@H]1CN(C)S(=O)(=O)c1ccccc1 | -6.12%
35 | Nc1ccc(C(=O)OCC(=O)NC2CCCc3ccccc32)cc1[N+](=O)[O-] (configuration not stated) | 150% (active)
36 | CN1CCCCN2[C@H](CO)[C@H](c3ccc(-c4ccc(F)cc4)cc3)[C@@H]2C1 | 1.44%
37 | CCC1(CC)NC(=O)N(CC(=O)OCC(=O)c2cc(C)c(C)cc2C)C1=O | 8.64%
38 | O=C(C[C@H]1CC[C@@H]2NC[C@H](O)COC[C@H]2O1)NCCN1CCCCC1 | -1.01%
39 | COc1ccc(S(=O)(=O)N2CC[C@H]3[C@@H](CO)N(C)c4ccc(C#Cc5ccccc5OC)cc4[C@H]32)cc1 | 36%
40 | CN1c2ccc(-c3ccccc3)cc2[C@@H]2[C@@H](CCN2C(=O)NC2CCCC2)[C@H]1CO | -5.4%
41 | Cc1cc(C(=O)OCC(=O)c2c(N)n(C)c(=O)n(C)c2=O)c(C)o1 | 148% (active)
42 | C[C@H]1CN([C@@H](C)CO)C(=O)c2cc(-c3cccc(C(=O)N(C)C)c3)cnc2O[C@H]1CN(C)S(=O)(=O)c1ccccc1 | -7.9%
43 | CCc1ccc(N2CC(C(=O)Nc3ccc(S(=O)(=O)Nc4nccs4)cc3)CC2=O)cc1 (configuration not stated) | 2.04%
44 | N#CCC(=O)Nc1ccc(C(=O)OCC(=O)Nc2sc3c(c2C#N)CCCC3)cc1 | 4.12%
45 | CCN1C(=O)N[C@@H](c2ccccc2)C(C(=O)OC)=C1C | -1.21%
46 | COc1ccc(NC(=O)Nc2ccc3c(c2)C(=O)N([C@@H](C)CO)C[C@H](C)[C@H](CN(C)C(=O)Nc2ccccc2)OCCCC[C@@H](C)O3)cc1 | 0.523%
47 | C[C@@H]1CN([C@H](C)CO)C(=O)Cc2cc(NC(=O)Cn3cnnn3)ccc2O[C@H]1CN(C)CC1CCCCC1 | 19.6%
48 | CCOc1ccc(Nc2nc(Cc3nnc(SCC(=O)c4ccc(C)cc4)o3)cs2)cc1 | 76.7% (active)
49 | Cc1cc(C)n2nc(SCC(=O)NC(=O)NCc3ccco3)nc2n1 | -3.52%
50 | COc1ccc(-n2nnnc2CNC(=O)c2ccc3ccccc3c2)cc1 | -15.7%
51 | CO[C@H]1CN(C)C(=O)c2cc(NC(=O)c3ccc4c(c3)OCO4)ccc2OC[C@@H](C)N(CCC(F)(F)F)C[C@H]1C | 6.03%
52 | Cc1noc(C)c1NC(=O)N(C)C[C@H]1Oc2c(NC(=O)c3nc4ccccc4s3)cccc2C(=O)N([C@@H](C)CO)C[C@@H]1C | -9.27%

Row | SMILES | rescue of ATP level
53 | C[C@H]1CCCCO[C@@H](CN(C)C(=O)Nc2cccc3ccccc23)[C@@H](C)CN([C@@H](C)CO)C(=O)c2cc(NS(=O)(=O)c3ccc(Cl)cc3)ccc2O1 | 125% (active)
54 | C[C@@H]1CN([C@H](C)CO)C(=O)c2cccc(NS(=O)(=O)c3ccc(Cl)cc3)c2O[C@H]1CN(C)C(=O)NC1CCCCC1 | 36.6%
55 | C[C@H](O)C#Cc1cnc2c(c1)C(=O)N([C@@H](C)CO)C[C@H](C)[C@@H](CN(C)C(=O)c1ccncc1)O2 | 8.21%
56 | O=C(N[C@H]1CC[C@H](CCNS(=O)(=O)c2ccc(F)cc2)O[C@H]1CO)C1CCCC1 | 6.44%
57 | CC(=O)N1CCN(c2ccccc2NC(=S)NC(=O)c2cc3ccccc3o2)CC1 | 12.9%
58 | CO[C@@H]1CC[C@@H]2CCOc3ccc(C#N)cc3C(=O)N(C)[C@H](C)C(=O)N(C)C[C@@H]1O2 | 4.94%
59 | CC1(C)Cc2cccc(OCC(=O)NCc3ccccc3)c2O1 | 1.33%
60 | CS(=O)(=O)Nc1ccc2c(c1)[C@H]1C[C@@H](CC(=O)NCCc3ccccc3)O[C@@H](CO)[C@H]1O2 | 3.14%
61 | CC(C)COC(=O)C1C2C=CC3(CN(C(C)c4ccc(Br)cc4)C(=O)C13)O2 (configuration not stated) | 4.94%
62 | CCS(=O)(=O)Nc1ccc2c(c1)C(=O)N(C)[C@H]1CC[C@H](CC(=O)NCc3ccccc3F)O[C@H]1CO2 | -3.79%
63 | CCOC(=O)C1CCN(C(=O)CSc2cc(=O)n(C)c3ccccc23)CC1 | 4.85%
64 | COc1ccc(NC(=O)N(C)C[C@H]2Oc3c(NC(=O)Nc4cccc5ccccc45)cccc3C(=O)N([C@H](C)CO)C[C@@H]2C)cc1 | 75.6% (active)
65 | COc1ccc(C(O)c2nc(-c3ccc(OC)nc3)cs2)cc1 (configuration not stated) | 4.92%
66 | CCC(=O)Nc1ccc(C(=O)NNC(=O)c2ccc(Cl)cc2)cc1 | -2.53%
67 | CCc1noc(C)c1C(=O)Nc1nc(-c2ccccc2)cs1 | -35.8%
68 | O=C(Nc1ccccc1-c1ccccc1)c1ccccc1[N+](=O)[O-] | 9.09%
69 | O=c1c2c(nc3n1CCCCC3)sc1c(O)cccc12 | 6.49%
70 | CNC(=S)N/N=C/c1ccc(OCc2ccccc2)c(Br)c1 | 10.8%
71 | CO[C@@H]1CN(C)C(=O)c2cc(NC(C)=O)ccc2OC[C@H](C)N(CC2CCCCC2)C[C@@H]1C | -13.7%
72 | C/C(=N/NC(=O)c1cc(Cl)ccc1O)C12CC3CC(CC(C3)C1)C2 | 173% (active)
73 | C/C(=C\c1ccccc1)C1NC(=O)c2c(sc3c2CCCC3)N1 (configuration not stated) | -22.3%
74 | C[C@H]1CN([C@@H](C)CO)C(=O)CCCn2nncc2CO[C@H]1CN(C)Cc1cccc(C(=O)O)c1 | -4.85%
75 | Cc1cc(NC(=O)c2cc(-c3cccs3)on2)nn1Cc1ccc(Cl)cc1 | 143% (active)
76 | CCOC(=O)c1c(NC(=O)CSc2nnc(C)c(=O)[nH]2)sc2c1CCC2 | 131% (active)
77 | Fc1ccccc1OCCCCn1cncn1 | 109% (active)
